The values below come from ChEMBL document CHEMBL1961873, “Compounds: GSK PKIS; Assays: Nanosyn kinase panel” (2012).

The structures appear in SMILES notation.

The target in test [1] is RAC-alpha serine/threonine-protein kinase (Homo sapiens) (UniProt P31749). Conditions: at 0.1 µM.
Test [2] has the same target. Conditions: at 1 µM.
In test [3] the target is RAC-beta serine/threonine-protein kinase (Homo sapiens) (UniProt P31751). Conditions: at 0.1 µM.
Test [4] has the same target. Conditions: at 1 µM.
Test [5] has as its target RAC-gamma serine/threonine-protein kinase (Homo sapiens) (UniProt Q9Y243). The settings on record: at 0.1 µM.
For test [6] the target is unchanged. Conditions: at 1 µM.
Test [7] has as its target G protein-coupled receptor kinase 6 (Homo sapiens) (UniProt P43250). The settings on record: at 0.1 µM.
Test [8] has the same target. The settings on record: at 1 µM.
The target of test [9] is T1, Rhodopsin kinase GRK7 (Homo sapiens) (UniProt Q8WTQ7).
T1 sequence (whole entry): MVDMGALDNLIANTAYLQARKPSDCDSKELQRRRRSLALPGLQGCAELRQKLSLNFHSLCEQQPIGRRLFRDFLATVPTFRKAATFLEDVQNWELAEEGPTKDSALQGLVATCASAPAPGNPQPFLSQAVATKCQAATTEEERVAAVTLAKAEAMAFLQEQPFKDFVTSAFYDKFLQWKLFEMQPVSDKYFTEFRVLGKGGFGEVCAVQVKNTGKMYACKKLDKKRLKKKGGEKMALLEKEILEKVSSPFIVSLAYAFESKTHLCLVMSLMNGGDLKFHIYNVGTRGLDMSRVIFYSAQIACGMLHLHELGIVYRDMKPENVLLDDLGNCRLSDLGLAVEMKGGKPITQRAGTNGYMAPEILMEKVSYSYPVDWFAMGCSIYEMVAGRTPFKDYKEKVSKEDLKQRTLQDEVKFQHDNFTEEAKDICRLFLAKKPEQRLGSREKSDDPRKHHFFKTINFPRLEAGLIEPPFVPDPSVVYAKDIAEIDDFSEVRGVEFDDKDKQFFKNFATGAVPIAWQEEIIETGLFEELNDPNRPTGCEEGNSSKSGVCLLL
The settings on record: at 0.1 µM.

Test [10] concerns the target T1, Rhodopsin kinase GRK7 (Homo sapiens). The settings on record: at 1 µM.
The target in test [11] is Serine/threonine-protein kinase MRCK alpha (Homo sapiens) (UniProt Q5VT25). Conditions: at 0.1 µM.
Test [12] shares this target. The settings on record: at 1 µM.
Test [13] addresses Serine/threonine-protein kinase MRCK beta (Homo sapiens) (UniProt Q9Y5S2). The settings on record: at 0.1 µM.
Test [14] shares this target. Conditions: at 1 µM.
The target of test [15] is Ribosomal protein S6 kinase alpha-5 (Homo sapiens) (UniProt O75582). Conditions: at 0.1 µM.
Test [16] has the same target. Conditions: at 1 µM.
Test [17] deals with Ribosomal protein S6 kinase alpha-4 (Homo sapiens) (UniProt O75676). Conditions: at 0.1 µM.
Test [18] shares this target. Conditions: at 1 µM.
In test [19] the target is Ribosomal protein S6 kinase beta-1 (Homo sapiens) (UniProt P23443). The settings on record: at 0.1 µM.
Test [20] shares this target. Conditions: at 1 µM.

Ribosomal protein S6 kinase beta-1 (Homo sapiens), sequence (P23443 whole entry, looked up): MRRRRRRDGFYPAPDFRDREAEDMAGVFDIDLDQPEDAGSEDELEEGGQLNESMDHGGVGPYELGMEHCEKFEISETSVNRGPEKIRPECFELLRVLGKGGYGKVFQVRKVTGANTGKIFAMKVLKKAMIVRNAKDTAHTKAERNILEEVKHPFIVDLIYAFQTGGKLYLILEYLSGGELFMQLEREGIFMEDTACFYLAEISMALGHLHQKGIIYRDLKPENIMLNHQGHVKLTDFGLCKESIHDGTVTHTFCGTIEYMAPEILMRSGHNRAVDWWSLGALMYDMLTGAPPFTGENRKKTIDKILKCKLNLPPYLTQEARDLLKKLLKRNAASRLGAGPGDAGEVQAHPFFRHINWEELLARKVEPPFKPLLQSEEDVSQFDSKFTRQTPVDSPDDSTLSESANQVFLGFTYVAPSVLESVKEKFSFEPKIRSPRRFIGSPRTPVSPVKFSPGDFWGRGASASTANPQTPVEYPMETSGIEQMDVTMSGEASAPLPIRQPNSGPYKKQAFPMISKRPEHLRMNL
Ribosomal protein S6 kinase alpha-4 (Homo sapiens), sequence (O75676 whole entry, looked up): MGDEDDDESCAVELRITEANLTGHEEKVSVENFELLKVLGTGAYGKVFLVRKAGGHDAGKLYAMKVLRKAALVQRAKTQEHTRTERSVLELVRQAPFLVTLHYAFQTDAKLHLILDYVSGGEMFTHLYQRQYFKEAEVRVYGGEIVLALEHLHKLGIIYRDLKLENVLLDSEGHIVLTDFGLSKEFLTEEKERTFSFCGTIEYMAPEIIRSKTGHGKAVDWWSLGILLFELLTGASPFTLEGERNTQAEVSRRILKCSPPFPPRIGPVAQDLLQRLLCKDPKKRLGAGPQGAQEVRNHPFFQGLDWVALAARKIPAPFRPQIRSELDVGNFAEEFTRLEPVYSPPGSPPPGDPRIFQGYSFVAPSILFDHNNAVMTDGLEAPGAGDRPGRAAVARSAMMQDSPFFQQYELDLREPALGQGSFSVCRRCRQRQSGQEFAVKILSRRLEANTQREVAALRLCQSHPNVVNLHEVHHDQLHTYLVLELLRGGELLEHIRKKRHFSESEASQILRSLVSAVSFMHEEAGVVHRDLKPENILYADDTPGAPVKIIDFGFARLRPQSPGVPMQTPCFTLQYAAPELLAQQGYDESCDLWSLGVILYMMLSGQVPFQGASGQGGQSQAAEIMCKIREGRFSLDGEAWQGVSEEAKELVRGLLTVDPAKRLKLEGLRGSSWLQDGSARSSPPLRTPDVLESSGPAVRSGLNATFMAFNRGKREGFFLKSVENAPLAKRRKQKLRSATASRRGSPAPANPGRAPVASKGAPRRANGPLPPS
RAC-beta serine/threonine-protein kinase (Homo sapiens), sequence (P31751 whole entry): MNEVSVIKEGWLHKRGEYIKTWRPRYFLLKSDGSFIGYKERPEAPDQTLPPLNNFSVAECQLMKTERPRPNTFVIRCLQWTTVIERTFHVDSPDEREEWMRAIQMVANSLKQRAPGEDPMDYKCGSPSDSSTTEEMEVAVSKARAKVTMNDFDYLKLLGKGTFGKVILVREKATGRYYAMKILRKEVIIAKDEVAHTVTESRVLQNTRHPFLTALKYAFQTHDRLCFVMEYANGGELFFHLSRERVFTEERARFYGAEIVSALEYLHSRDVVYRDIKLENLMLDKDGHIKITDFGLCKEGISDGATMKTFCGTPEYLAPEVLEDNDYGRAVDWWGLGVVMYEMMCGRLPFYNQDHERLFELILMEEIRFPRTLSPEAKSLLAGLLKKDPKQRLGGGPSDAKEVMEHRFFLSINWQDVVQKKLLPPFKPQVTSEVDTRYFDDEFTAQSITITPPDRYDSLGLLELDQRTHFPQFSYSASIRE
RAC-gamma serine/threonine-protein kinase (Homo sapiens), sequence (Q9Y243 whole entry): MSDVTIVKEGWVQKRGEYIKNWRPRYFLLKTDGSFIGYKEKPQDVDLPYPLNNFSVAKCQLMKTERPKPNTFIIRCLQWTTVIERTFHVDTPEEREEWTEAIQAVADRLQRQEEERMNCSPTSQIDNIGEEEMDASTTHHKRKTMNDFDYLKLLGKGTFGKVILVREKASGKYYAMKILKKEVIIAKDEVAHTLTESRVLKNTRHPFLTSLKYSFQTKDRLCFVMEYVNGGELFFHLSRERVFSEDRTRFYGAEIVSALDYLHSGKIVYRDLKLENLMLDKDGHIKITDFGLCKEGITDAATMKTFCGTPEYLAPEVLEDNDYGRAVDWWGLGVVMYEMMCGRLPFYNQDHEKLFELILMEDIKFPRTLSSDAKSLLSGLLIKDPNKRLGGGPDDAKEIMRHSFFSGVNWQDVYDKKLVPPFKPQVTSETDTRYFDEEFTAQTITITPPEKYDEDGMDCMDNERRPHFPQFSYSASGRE
G protein-coupled receptor kinase 6 (Homo sapiens), sequence (P43250 whole entry, looked up): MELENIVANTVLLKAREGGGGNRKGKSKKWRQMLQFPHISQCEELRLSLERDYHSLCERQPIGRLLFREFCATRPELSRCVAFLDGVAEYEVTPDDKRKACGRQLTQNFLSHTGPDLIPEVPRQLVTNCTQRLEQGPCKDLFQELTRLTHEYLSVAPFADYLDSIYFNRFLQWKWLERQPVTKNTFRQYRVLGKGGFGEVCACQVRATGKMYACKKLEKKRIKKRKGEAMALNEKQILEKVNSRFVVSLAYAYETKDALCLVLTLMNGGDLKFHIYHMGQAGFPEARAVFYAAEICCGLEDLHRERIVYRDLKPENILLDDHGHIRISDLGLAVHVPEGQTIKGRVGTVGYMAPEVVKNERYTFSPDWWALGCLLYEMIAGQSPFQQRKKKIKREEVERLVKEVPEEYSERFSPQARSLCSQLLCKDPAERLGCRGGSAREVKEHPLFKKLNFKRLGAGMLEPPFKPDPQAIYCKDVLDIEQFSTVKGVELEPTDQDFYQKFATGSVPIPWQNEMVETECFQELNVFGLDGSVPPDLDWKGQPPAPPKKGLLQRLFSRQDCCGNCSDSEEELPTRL
Ribosomal protein S6 kinase alpha-5 (Homo sapiens), sequence (O75582 whole entry, looked up): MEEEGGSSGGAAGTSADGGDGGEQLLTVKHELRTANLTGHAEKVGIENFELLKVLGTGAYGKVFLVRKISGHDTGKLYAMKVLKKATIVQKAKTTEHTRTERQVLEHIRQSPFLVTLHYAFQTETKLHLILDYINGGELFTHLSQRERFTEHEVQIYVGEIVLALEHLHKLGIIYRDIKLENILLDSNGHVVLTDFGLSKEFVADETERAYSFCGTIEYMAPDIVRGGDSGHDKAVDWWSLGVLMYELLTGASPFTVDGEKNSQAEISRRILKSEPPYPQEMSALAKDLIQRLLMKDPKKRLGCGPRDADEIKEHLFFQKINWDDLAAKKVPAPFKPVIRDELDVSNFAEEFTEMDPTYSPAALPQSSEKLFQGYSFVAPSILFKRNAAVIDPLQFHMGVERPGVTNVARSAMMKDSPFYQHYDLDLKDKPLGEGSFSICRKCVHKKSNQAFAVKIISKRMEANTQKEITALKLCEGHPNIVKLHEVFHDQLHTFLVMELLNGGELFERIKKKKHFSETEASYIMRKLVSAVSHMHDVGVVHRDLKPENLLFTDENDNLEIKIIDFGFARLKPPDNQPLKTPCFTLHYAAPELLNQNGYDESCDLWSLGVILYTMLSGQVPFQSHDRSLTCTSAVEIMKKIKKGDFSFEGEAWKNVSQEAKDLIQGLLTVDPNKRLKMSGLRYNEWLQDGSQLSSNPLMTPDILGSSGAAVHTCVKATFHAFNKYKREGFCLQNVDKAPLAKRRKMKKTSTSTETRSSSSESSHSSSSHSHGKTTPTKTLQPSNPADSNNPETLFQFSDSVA
RAC-alpha serine/threonine-protein kinase (Homo sapiens), sequence (P31749 whole entry): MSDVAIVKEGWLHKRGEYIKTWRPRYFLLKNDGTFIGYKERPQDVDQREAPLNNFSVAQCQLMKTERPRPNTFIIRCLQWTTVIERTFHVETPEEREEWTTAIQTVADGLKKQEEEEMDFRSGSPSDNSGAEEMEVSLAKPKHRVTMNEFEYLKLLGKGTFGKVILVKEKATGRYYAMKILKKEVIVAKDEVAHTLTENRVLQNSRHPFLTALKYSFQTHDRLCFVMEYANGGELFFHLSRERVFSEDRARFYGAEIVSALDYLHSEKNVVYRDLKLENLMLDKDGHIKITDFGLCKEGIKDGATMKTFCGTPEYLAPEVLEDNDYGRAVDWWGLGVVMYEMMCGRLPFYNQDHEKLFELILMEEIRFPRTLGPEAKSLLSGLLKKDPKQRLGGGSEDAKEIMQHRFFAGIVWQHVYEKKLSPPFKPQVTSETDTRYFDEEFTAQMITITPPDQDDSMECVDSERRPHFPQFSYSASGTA

As to `NC(=O)c1sc(-n2cnc3ccccc32)cc1OCc1ccccc1Br`, the inhibition in test [1] amounted to 1.72%; in [2] it was 1.07%; in test [3], 0.68%; in test [4], 3.59%; in [5], 1.82%; in [6], 4.09%. Also, the inhibition turned out to be 1.41% in test [7]; 3.01% in [8]; 9.12% in [9]; 4.5% in test [10]; 1.73% in test [11]; 4.94% in test [12]. In addition, the inhibition is -1.16% in [13]; 0.28% in test [14]; 8.61% in [15]; 10% in test [16]; 2.12% in test [17]; 4.72% in test [18]. Further, the inhibition in test [19] was found to be 1.52%; in test [20], 4.06%.
`COC(=O)Nc1nc2cc(Oc3ccc(NC(=O)Nc4cccc(Br)c4)cc3)ccc2[nH]1`: the inhibition in [1] is 0.46%; in test [2], 0.17%; in test [3], 1.35%; in [4] it was 1.01%; in [5], 1.37%; in test [6] it was -2.06%. In addition, the inhibition turned out to be 4.28% in [7]; 6.2% in [8]; 3.16% in test [9]; 25.9% in test [10]; 0.43% in [11]; 0.85% in test [12]. Further, the inhibition was 1.24% in test [13]; -0.22% in [14]; 2.67% in test [15]; 1.7% in test [16]; 2.29% in test [17]; 2.39% in test [18]. Moreover, the inhibition in [19] is 2%; in test [20] it was 3.21%.
For the compound `Cc1ccc(NC(=O)CC2CC2)cc1-c1ccc(C(=O)NCC2CC2)cc1`, the inhibition in test [1] came to 0.17%; in [2], 0.7%; in test [3], 1.47%; in test [4], 1.58%; in [5] it was 1.47%; in test [6], 1.65%. Further, the inhibition was 2.05% in test [7]; 6.65% in test [8]; 0.94% in test [9]; 0.75% in [10]; -0.72% in test [11]; 2.73% in test [12]. For the same compound, the inhibition was -0.56% in [13]; 0.45% in test [14]; 8.94% in test [15]; 8.13% in test [16]; 2.17% in test [17]; 2.4% in test [18]. Further, the results for the inhibition in [19] and in test [20] were 1.73% and 2.46%, respectively.
Take `FC(F)(F)c1ccc(-c2nn3ncccc3c2-c2ccnc(Nc3ccc4c(c3)OCCO4)n2)cc1`: the inhibition in test [1] was 0.91%; in test [2], 0.98%; in test [3], 0.17%; in test [4] it was 0.25%; in test [5], -0.63%; in [6] it was -0.79%. Further, the inhibition came out at 1.14% in test [7]; 12.6% in [8]; 4.88% in [9]; 11.6% in test [10]; 7.63% in test [11]; 5.17% in test [12]. Besides, the inhibition in test [13] was 6.18%; in test [14], 4.64%; in [15], 3.36%; in test [16], 4.3%; in test [17], 5.05%; in test [18], 6.41%. Besides, the inhibition in test [19] came out at 1.5%; in [20] it was 2.06%.
Regarding `CCn1c(-c2nonc2N)nc2c(C#CC(C)(C)O)nc(OCCNC)cc21`, the inhibition in test [1] came out at 20.8%; in [2] it was 67.4%; in [3] it was 33.1%; in test [4], 75.3%; in [5] it was 23.1%; in [6], 68.2%. The inhibition came to 4.94% in test [7]; 3.62% in [8]; 9.11% in test [9]; 2.53% in [10]; 1.79% in test [11]; 6.63% in test [12]. Also, the inhibition in [13] is -0.48%; in test [14] it was 2.36%; in test [15], 1.77%; in test [16], 2.97%; in [17] it was 3.16%; in test [18], 9.93%. Also, the inhibition came out at 3.31% in [19] and 10.1% in test [20].
Turning to `[O-][S+]1CCN(Cc2ccc(-c3ccc4ncnc(Nc5ccc(OCc6ccccc6)c(Cl)c5)c4c3)o2)CC1`, the inhibition in [1] was 0.1%; in [2], -0.3%; in [3], 0.29%; in test [4], 1.29%; in test [5], 0.15%; in test [6], 2.06%. In addition, the inhibition is -0.03% in test [7]; 1.12% in test [8]; 7.76% in test [9]; -2.22% in test [10]; -2.24% in test [11]; -0.57% in [12]. In addition, the inhibition in [13] is 0.47%; in test [14], -0.33%; in test [15], 1.47%; in [16] it was 1.03%; in test [17], -0.52%; in test [18], 0.11%. The inhibition in [19] was -1.26%; in test [20], -0.16%.
Consider `COc1cc2ncnc(Nc3ccc4c(cnn4Cc4ccccc4)c3)c2cc1OC`, for which the inhibition in [1] was -0.49%; in [2] it was 0.77%; in [3] it was 0.99%; in [4], 1%; in [5], 0.08%; in test [6], 2.09%. The inhibition is -0.46% in test [7]; 2.17% in [8]; 9.43% in test [9]; 2.89% in [10]; 1.92% in test [11]; 0.94% in test [12]. For the same compound, the inhibition was -0.95% in test [13]; -0.76% in test [14]; 7.1% in [15]; 7.6% in [16]; 1.21% in [17]; 2.89% in [18]. Moreover, the inhibition is 0.98% in [19] and 1.35% in test [20].

As usually defined, the inhibition is the drop in the measured response relative to a control, in per cent.
